Compound activity (PubChem BioAssay)
The list is a sample of the results.
aSyn 5UTR act: Activators working through SNCA 5'UTR binding (MLPCN) | alpha-synuclein 5'UTR reporter, activators screen | activity score, % (tested at 7.5 µM), hits read low | 300,000 compounds, 7.1% hits | AID 1814; in the data active = activity score below about -60%
An asterisk follows results filed as active.

O=C(Nc1ccc(F)cc1Cl)c1ccc2c(=O)n3c(nc2c1)CCC3 was read as aSyn 5UTR act -109*.
`O=C(c1ccc(Cl)cc1)N1CCCCC(Sc2nnc(-c3ccc4c(c3)OCO4)o2)C1=O` (configuration not stated) gave aSyn 5UTR act 92.
Screening COc1ccc(NC(=O)Nc2cc(C)ccc2F)cc1OC returned aSyn 5UTR act -77*.
For COc1ccccc1-c1ccc(NC2CCCC2)nn1 the results were aSyn 5UTR act -120*.
For O=C(Nc1ccc(Cl)cn1)c1ccc2ccccc2n1 the results were aSyn 5UTR act -96*.
c1coc(-c2nnc(NC3=NCCC3)o2)c1 was read as aSyn 5UTR act -70*.
C/C(N)=C(/C#N)C(=O)CSc1nc2ccccc2[nH]1 was read as aSyn 5UTR act -115*.
Screening Cc1ccc2nc(-c3ccc(NC(=S)NC(=O)C(C)C)cc3)sc2c1 returned aSyn 5UTR act -208*.
`Cc1ccc2c(c1)COc1c3ccc(C(=O)N4CCCCC4)cc3nn1-2` gave aSyn 5UTR act -108*.
Screening C=CCC1(CC=C)CCCN1C(=O)c1cc(COc2ccc(C)nc2)on1 returned aSyn 5UTR act -78*.
For CN(C)/C=N/c1nc(-c2ccc3ccccc3c2)cs1 the results were aSyn 5UTR act -145*.
For COc1ccc2sc(NC(=O)CC(C)C)nc2c1 the results were aSyn 5UTR act -120*.
Screening O=C(Nc1ccc([N+](=O)[O-])cc1)c1ccc(Cn2cc([N+](=O)[O-])cn2)cc1 returned aSyn 5UTR act 79.
Screening CC1CCc2c(sc(/N=C/c3ccco3)c2C(N)=O)C1 (configuration not stated) returned aSyn 5UTR act -125*.
`CC(=O)NC(c1cccc([N+](=O)[O-])c1)c1ccc2cccnc2c1O` (configuration not stated) gave aSyn 5UTR act 123.
Screening CCc1ccc(Nc2cc(=O)n(C3CCCCC3)c(=O)[nH]2)cc1 returned aSyn 5UTR act -79*.
For CCN(CC)CCCNc1nc2ccccc2c2nc(-c3ccncc3)nn12 the results were aSyn 5UTR act -281*.
Screening c1ccc(-c2csc(Nc3ccccn3)n2)cc1 returned aSyn 5UTR act -107*.
Screening O=C(Nc1cccc(NC(=O)c2ccc([N+](=O)[O-])o2)c1)c1ccco1 returned aSyn 5UTR act -66*.
Screening CCc1nnc(NC(=O)CSc2ccc(-c3nc4ccc(C)cc4[nH]3)cn2)s1 returned aSyn 5UTR act -159*.
CCOC(=O)C1CCCN(C(=O)c2cc(COc3ccc(C)nc3)on2)C1 (configuration not stated) was read as aSyn 5UTR act -86*.
Screening O=C(Nc1ccc(CN2CCOCC2)cc1)c1ccc(Cl)cc1 returned aSyn 5UTR act -207*.
`COc1ccccc1NCC(=O)N/N=C(\C)c1cccs1` gave aSyn 5UTR act -92*.
`Cc1csc(SCc2nnc(-c3ccc(Cl)cc3)o2)n1` gave aSyn 5UTR act -173*.
Screening CCc1ccc(C(=O)CSc2ncn[nH]2)cc1 returned aSyn 5UTR act -115*.
Screening COc1ccc(NC(=O)c2cc3ccccc3cc2OC)cc1OC returned aSyn 5UTR act -70*.
Screening CCc1cc2c(SCC(=O)c3ccccc3)ncnc2s1 returned aSyn 5UTR act -122*.
Screening Cc1cc(NCCCN2CCOCC2)n2ncc(-c3ccccc3)c2n1 returned aSyn 5UTR act -95*.
O=C(CSc1ccccn1)Nc1nc2ccccc2s1 was read as aSyn 5UTR act -63*.
Screening C=CCn1c2ccccc2c(=O)c2cc(C#Cc3ccsc3)ccc21 returned aSyn 5UTR act -211*.
COc1ccc(-c2ncc(CN3CCN(CCC(C)C)C(CCO)C3)cn2)cc1 (configuration not stated) was read as aSyn 5UTR act -111*.
Cc1ccc(S(=O)(=O)Nc2ccccc2-c2ccccc2)cc1 was read as aSyn 5UTR act 54.
`CCCC#Cc1ccc2c(c1)COc1c3ccccc3nn1-2` gave aSyn 5UTR act -76*.
`O=C(c1ccc(F)cc1)c1cc2ccc(O)cc2oc1=O` gave aSyn 5UTR act -62*.
Screening CC(=O)c1cccc(NS(=O)(=O)c2ccc3c(c2)N(C(C)=O)CCO3)c1 returned aSyn 5UTR act -70*.
For CC(=O)Nc1cccc(NC(=O)CSc2ncc(-c3ccccc3)[nH]2)c1 the results were aSyn 5UTR act -80*.
Screening CCSc1nnc(NC(=O)c2ccc(C)o2)s1 returned aSyn 5UTR act -72*.
For CCCCN(CC)CCNC(=O)c1cc2c(-c3ccccc3F)nn(C)c2s1 the results were aSyn 5UTR act -75*.
Screening COc1ccc2[nH]c(=O)c(CN(Cc3cccs3)S(=O)(=O)c3c(C)ccc4nsnc34)cc2c1 returned aSyn 5UTR act 89.
`CCc1c(C)sc(NC(=S)Nc2nc(C)cc(C)n2)c1C(=O)OC` gave aSyn 5UTR act -98*.
`O=Cc1ccc(OCc2ccc3ccccc3c2)cc1` gave aSyn 5UTR act -132*.
Screening O=C(Cn1cnc2ccccc2c1=O)c1ccc2ccccc2c1 returned aSyn 5UTR act -140*.
For CSc1ccccc1-c1nc(-c2ccncc2)no1 the results were aSyn 5UTR act -195*.
